According to PubChem BioAssay (NCATS):
Inconclusive results are not listed. Calls of active or inactive are those of the source. The call rests on the fitted dose curve.

molecular target: Atrial natriuretic peptide receptor 1 (Homo sapiens) (UniProt P16066); test: Natriuretic polypeptide receptor (hNpr1) antagonism - Pilot CMLD screen (AID 1347052); details: HEK293 hNpr1 GloSensor cGMP luminescence, ANP-stimulated; series mostly up to 9.22 µM;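 further: HEK293 cells with hNpr1 stimulated by hNppA peptide at 0.1 nM; cGMP level read as GloSensor luciferase luminescence after agonist stimulation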
Sequence (P16066 whole entry, looked up): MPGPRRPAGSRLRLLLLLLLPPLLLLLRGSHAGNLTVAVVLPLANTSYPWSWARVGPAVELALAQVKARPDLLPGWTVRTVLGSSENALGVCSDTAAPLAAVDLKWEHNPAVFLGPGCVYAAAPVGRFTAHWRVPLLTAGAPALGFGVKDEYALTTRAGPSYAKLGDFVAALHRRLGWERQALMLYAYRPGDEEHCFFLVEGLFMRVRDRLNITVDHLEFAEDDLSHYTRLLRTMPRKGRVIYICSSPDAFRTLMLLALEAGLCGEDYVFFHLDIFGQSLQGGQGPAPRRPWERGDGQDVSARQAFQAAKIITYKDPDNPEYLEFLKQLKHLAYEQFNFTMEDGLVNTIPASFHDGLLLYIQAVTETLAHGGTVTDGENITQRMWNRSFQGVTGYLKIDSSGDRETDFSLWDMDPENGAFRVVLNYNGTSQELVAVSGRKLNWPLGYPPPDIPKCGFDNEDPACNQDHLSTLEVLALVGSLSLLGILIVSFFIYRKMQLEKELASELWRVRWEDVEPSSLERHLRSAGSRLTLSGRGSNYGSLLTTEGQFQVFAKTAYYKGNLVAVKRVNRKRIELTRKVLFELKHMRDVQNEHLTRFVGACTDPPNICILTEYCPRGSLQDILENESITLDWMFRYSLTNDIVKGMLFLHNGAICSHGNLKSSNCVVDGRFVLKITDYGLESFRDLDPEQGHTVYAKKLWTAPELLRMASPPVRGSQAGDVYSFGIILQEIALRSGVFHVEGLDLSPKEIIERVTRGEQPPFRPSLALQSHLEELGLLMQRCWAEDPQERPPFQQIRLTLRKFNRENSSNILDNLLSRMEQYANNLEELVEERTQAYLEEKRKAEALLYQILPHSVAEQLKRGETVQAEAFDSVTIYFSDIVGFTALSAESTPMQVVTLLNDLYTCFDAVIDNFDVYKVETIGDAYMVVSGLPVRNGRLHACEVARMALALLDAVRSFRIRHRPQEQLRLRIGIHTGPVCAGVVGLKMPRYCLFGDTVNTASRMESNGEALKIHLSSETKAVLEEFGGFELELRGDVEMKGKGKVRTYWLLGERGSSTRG

Potency, inactive:
COc1ccc2c(c1)[C@H](C=Cc1ccccc1)[C@@H]([C@H](O)CO)O2
C[C@H]1[C@@H](C(=O)N2CCCC2)CC(=O)C(=NOCc2ccccc2)C[C@H]1c1ccccc1
COC(=O)C1=C(C(=O)OC)[C@@H]2N(C)c3ccccc3[C@@]23CCC(=O)N(Cc2cc(OC)c(OC)c(OC)c2)C3=N1
C=CCN1C(=O)CC[C@@]23C1=NC(C(=O)OC)=C(C(=O)OC)[C@@H]2N(CC#CC)c1ccccc13
C=CCC(Nc1ccc(OC)cc1)(C(=O)OCC)c1ccccc1 (stereo unspecified)
COc1ccc(O[C@H]2C=C[C@@H](c3ccccc3)O[C@H]2CON=C[C@@H](C)[C@H](OCc2ccccc2)C(C)C)cc1
CC(C)OC(=O)[C@H](C)NC(=O)N1CCc2nc(-c3ccccc3)c3c(c2C1)CO[C@@H](C)C3
N#Cc1ccc2c(c1)C[C@]1(c3ccsc3)Oc3c(c(=O)oc4ccccc34)[C@H]2O1
CC1(OC(=O)CCc2ccccc2)C(=O)C=C2C=C(c3ccc(C#N)cc3)N(CC3CC3)C=C2C1=O (stereo unspecified)
COc1ccc(OC[C@H]2CN3[C@H](c4ccc(Br)cc4)[C@H](C)CC[C@H]3C(=O)O2)cc1
C=CCOC(=O)N[C@H](c1ccc(-c2ccccc2)cc1)[C@H](C)C=CCC(=O)OC
C[C@H]1Cc2c(COc3ccccc3)nc3c(c2CO1)CN(C(=O)NCc1ccco1)CC3
COC(=O)N[C@@H](C=Cc1ccccc1)C[N+](=O)[O-]
COC(=O)[C@@H]1C=C[C@H](C)[C@H](CCOc2ccccc2)O1
COc1cc2c(cc1OC)[C@@]1(c3ccccc3)CCCC[C@H]1[C@@H]2NC(=O)C(F)(F)F
COC(=O)CCCC1=CC2=CC(=O)C(C)(OC(=O)c3cccs3)C(=O)C2=CN1c1ccc(OC)cc1 (stereo unspecified)
COc1ccc(O[C@H]2C=C[C@@H](c3ccccc3)O[C@H]2COC(=O)NCc2cccc3ccccc23)cc1
CC(=O)O[C@H](C(=O)O[C@@H]1C[C@@H](CCC[C@H]2O[C@H](C(=O)OC(C)C)CC[C@@H]2C)O[C@@H](CC#N)C1)c1ccccc1
COC(=O)C1=C(C(=O)OC)[C@@H]2Nc3ccccc3[C@@]23C[C@@H](C(=O)OC)N(C(=O)N2CCNC2=O)C3=N1
COC(=O)[C@]1(C=C2c3ccccc3C[C@H](OC)[C@@H]2C)[C@@H]2CC=C[C@@H]21
C=C(C(C)=O)C(O)c1ccccc1 (stereo unspecified)
Cc1cc2c(c(=O)o1)[C@H]1O[C@](CCCCN3C(=O)c4ccccc4C3=O)(Cc3cc(C#N)ccc31)O2
CC(CCN1CCCCc2nc(C)c(C)cc21)=NO[C@H](C)c1cn([C@H](CO)Cc2ccccc2)nn1
COc1ccc2c(c1)C(=O)[C@@H](OC(=O)NCCc1ccc(OC)c(OC)c1)[C@H](c1ccc(OC)c(Br)c1)O2
COC(=O)CCCC1=CC2=C(c3ccccc3)C(=O)C(C)(OC(=O)C3CCCC3)C(=O)C2=CN1Cc1ccc2c(c1)OCO2 (stereo unspecified)
C=CC[C@@]1(c2ccc(OC)cc2)Oc2ccccc2C2=NCCN=C21
